Common to all, as to test: DAPPL (digital affinity profiling via proximity ligation, sequencing); 10 mM Tris-HCl pH 7.5, 50 mM NaCl, 1 mM DTT, 4% glycerol, room temperature, 30 min; GST-TFs on glutathione beads, 16-mer random dsDNA library, 0.1% formaldehyde crosslink after washing; high values mean tight binding
One assay has as its target T1, FEV (Homo sapiens, UniProt Q99581 1-238).
T1 sequence: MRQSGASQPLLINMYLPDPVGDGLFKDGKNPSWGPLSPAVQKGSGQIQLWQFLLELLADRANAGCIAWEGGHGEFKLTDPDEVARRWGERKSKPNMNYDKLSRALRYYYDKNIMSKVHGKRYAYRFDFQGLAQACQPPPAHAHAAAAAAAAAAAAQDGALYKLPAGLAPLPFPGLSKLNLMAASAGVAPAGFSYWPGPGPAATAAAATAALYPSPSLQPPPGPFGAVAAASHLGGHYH
Conditions: protein: recombinant; tags: N-terminal GST; dsDNA, one strand shown. A digest of the protocol: (§1)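 Binding signal is given per hexamer as its read frequency for a factor divided by its frequency in the tag-only sample. GST-fused human transcription factors were expressed in yeast, captured on glutathione beads, barcoded with DNA and pooled with that sample, then incubated with 200 nmole of a 16-mer random double-stranded DNA library in Tris/NaCl/DTT/glycerol buffer for 30 min at room temperature. The pools were then washed, crosslinked, proximity-ligated, amplified by PCR and sequenced on an Illumina NextSeq500.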

For a further assay, the target named is ETV5 (Homo sapiens, UniProt P41161 1-510). The settings on record: protein: recombinant; tags: N-terminal GST; dsDNA, one strand shown. A digest of the protocol: as §1
A further assay concerns the target HSF1 (Homo sapiens, UniProt Q00613 1-529). Conditions: protein: recombinant; tags: N-terminal GST; chain copies: 3; dsDNA, one strand shown. The method, boiled down:
as §1

The target in the next assay is T2, SPIC (Homo sapiens, UniProt Q8N5J4 1-248).
T2 sequence: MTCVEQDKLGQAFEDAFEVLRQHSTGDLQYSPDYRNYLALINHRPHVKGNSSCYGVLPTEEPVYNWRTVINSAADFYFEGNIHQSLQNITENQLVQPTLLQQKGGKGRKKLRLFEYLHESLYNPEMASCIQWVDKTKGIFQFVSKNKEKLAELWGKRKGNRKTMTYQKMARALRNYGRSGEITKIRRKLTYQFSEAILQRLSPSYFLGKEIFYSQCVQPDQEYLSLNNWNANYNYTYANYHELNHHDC
Conditions: protein: recombinant; tags: N-terminal GST; dsDNA, one strand shown. The method, boiled down:
as §1

For the next assay, the target named is ELF4 (Homo sapiens, UniProt Q99607 1-663). Conditions: protein: recombinant; tags: N-terminal GST; dsDNA, one strand shown. The method, boiled down: as §1
Another assay has as its target T3, ELK4 (Homo sapiens, UniProt P28324-2 1-405).
T3 sequence: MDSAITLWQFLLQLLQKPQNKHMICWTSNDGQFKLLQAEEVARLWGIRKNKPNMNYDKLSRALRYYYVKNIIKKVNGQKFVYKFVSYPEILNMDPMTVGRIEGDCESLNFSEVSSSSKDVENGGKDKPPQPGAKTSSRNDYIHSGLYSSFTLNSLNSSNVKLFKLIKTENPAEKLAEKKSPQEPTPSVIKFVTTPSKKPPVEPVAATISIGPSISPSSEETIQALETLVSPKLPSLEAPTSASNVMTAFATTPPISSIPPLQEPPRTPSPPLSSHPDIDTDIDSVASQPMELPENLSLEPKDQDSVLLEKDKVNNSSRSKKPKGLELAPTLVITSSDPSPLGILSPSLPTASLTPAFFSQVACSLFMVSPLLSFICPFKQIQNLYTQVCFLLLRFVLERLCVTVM
The settings on record: protein: recombinant; tags: N-terminal GST; dsDNA, one strand shown. The method, boiled down: as §1

A further assay addresses T4, ETV2 (Homo sapiens, UniProt O00321 1-342).
T4 sequence: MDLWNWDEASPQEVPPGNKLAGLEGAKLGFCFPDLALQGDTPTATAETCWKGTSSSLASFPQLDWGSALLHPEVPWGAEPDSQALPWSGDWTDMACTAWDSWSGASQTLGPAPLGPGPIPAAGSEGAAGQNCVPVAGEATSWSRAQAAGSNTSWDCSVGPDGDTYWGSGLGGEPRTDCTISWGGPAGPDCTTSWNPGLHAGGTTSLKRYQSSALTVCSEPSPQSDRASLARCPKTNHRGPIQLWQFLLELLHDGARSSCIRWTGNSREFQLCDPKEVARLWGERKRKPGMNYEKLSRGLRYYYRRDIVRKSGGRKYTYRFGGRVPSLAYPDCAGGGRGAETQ
The settings on record: protein: recombinant; tags: N-terminal GST; dsDNA, one strand shown. A digest of the protocol:
as §1

The target in a further assay is T5, ELF3 (Homo sapiens, UniProt P78545 1-371).
T5 sequence: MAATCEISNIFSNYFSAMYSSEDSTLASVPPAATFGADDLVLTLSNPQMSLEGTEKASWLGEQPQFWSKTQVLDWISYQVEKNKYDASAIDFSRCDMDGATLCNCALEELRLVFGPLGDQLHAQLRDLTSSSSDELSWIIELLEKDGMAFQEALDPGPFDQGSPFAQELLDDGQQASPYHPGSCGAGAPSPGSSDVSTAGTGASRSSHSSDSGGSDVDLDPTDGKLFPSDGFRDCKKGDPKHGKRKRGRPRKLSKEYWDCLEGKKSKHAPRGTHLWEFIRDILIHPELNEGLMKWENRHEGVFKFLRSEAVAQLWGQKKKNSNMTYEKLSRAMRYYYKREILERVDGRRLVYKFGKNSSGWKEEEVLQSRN
Conditions: protein: recombinant; tags: N-terminal GST; dsDNA, one strand shown. A digest of the protocol: as §1

Another assay deals with CRX (Homo sapiens, UniProt O43186 1-299). Conditions: protein: recombinant; tags: N-terminal GST; dsDNA, one strand shown. The method, boiled down:
as §1

The target in another assay is ETV1 (Homo sapiens, UniProt P50549 1-477). Conditions: protein: recombinant; tags: N-terminal GST; dsDNA, one strand shown. A digest of the protocol:
as §1

For a further assay, the target named is T6, ERF (Homo sapiens, UniProt P50548 1-548).
T6 sequence: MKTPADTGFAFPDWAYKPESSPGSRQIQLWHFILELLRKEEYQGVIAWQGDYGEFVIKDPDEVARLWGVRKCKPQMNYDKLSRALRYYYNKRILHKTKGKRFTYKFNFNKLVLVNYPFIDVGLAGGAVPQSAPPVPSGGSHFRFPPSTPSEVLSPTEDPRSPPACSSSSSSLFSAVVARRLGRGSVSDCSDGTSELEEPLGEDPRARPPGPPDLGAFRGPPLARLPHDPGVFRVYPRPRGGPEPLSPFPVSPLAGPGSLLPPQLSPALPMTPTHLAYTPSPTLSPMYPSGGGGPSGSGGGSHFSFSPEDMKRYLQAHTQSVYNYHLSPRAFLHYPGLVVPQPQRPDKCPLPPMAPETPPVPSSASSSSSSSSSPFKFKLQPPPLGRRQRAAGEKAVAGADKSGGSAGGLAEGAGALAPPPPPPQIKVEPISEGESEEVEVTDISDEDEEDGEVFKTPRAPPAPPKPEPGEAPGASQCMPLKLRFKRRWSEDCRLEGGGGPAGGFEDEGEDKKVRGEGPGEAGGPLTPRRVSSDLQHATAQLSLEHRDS
The settings on record: protein: recombinant; tags: N-terminal GST; dsDNA, one strand shown. The method, boiled down: as §1

Another assay concerns the target T7, ETV3L (Homo sapiens, UniProt Q6ZN32 1-361).
T7 sequence: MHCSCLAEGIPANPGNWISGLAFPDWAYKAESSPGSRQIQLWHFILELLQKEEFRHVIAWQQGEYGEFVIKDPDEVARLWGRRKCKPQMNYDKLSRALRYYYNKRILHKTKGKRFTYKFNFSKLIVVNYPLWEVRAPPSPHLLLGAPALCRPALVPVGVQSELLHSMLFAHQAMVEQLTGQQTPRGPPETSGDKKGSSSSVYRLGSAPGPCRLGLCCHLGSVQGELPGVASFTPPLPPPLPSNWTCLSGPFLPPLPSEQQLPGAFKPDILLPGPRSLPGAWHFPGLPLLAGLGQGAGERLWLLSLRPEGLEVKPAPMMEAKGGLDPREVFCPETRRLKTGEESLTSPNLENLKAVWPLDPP
The settings on record: protein: recombinant; tags: N-terminal GST; dsDNA, one strand shown. The method, boiled down:
as §1

Another assay has as its target T8, ETS2 (Homo sapiens, UniProt P15036 1-469).
T8 sequence: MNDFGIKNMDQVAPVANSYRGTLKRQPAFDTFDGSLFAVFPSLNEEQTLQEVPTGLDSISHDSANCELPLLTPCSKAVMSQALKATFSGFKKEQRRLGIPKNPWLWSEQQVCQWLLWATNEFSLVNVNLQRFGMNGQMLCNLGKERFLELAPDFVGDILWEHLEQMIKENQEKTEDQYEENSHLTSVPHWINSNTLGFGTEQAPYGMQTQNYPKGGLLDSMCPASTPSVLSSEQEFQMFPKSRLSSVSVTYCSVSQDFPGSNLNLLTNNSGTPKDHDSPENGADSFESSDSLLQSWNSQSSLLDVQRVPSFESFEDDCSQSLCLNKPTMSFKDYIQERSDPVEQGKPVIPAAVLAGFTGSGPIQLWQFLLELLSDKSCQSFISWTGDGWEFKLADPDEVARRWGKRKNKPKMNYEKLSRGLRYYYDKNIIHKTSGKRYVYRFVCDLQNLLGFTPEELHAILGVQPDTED
The settings on record: protein: recombinant; tags: N-terminal GST; dsDNA, one strand shown. A digest of the protocol: as §1

Another assay deals with T9, SPDEF (Homo sapiens, UniProt O95238 1-335).
T9 sequence: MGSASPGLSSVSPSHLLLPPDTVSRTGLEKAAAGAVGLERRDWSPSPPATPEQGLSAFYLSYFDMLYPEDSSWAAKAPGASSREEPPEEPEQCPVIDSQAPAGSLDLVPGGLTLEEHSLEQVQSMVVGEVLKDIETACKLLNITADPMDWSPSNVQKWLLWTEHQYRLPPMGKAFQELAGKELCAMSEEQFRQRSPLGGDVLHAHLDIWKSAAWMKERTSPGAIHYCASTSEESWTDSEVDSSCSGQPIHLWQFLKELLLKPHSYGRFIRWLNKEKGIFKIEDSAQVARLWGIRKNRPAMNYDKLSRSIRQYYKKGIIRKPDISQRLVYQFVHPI
Conditions: protein: recombinant; tags: N-terminal GST; dsDNA, one strand shown. The method, boiled down: as §1

The next assay addresses T10, ETV7 (Homo sapiens, UniProt Q9Y603 1-341).
T10 sequence: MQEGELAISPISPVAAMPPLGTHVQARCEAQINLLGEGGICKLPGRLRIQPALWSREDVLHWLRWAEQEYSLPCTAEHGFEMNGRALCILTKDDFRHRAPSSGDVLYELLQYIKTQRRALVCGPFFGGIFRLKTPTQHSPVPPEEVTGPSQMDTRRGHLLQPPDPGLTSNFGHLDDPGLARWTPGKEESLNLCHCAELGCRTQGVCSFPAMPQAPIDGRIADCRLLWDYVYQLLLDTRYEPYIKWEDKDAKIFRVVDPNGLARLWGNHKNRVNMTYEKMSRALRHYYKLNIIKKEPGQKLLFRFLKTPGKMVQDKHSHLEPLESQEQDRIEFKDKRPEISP
Conditions: protein: recombinant; tags: N-terminal GST; dsDNA, one strand shown. The method, boiled down:
as §1

The next assay concerns the target T11, ELF5 (Homo sapiens, UniProt Q9UKW6-2 1-255).
T11 sequence: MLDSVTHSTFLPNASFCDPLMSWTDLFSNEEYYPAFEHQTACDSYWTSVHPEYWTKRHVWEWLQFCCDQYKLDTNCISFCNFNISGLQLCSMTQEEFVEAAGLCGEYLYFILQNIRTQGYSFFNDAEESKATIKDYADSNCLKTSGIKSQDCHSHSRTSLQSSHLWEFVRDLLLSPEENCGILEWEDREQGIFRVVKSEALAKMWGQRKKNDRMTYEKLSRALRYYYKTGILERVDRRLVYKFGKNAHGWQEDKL
Conditions: protein: recombinant; tags: N-terminal GST; dsDNA, one strand shown. The method, boiled down:
as §1

Another assay addresses T12, ETV3 (Homo sapiens, UniProt P41162-2 1-143).
T12 sequence: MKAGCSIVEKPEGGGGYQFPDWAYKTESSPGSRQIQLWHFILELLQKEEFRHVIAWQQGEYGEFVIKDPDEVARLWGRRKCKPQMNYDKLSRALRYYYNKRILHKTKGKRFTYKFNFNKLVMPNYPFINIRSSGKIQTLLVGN
The settings on record: protein: recombinant; tags: N-terminal GST; dsDNA, one strand shown. A digest of the protocol: as §1

In the next assay the target is ETV6 (Homo sapiens, UniProt P41212 1-452). The settings on record: protein: recombinant; tags: N-terminal GST; dsDNA, one strand shown. A digest of the protocol:
as §1

Sequence of HSF1 (Q00613 whole entry): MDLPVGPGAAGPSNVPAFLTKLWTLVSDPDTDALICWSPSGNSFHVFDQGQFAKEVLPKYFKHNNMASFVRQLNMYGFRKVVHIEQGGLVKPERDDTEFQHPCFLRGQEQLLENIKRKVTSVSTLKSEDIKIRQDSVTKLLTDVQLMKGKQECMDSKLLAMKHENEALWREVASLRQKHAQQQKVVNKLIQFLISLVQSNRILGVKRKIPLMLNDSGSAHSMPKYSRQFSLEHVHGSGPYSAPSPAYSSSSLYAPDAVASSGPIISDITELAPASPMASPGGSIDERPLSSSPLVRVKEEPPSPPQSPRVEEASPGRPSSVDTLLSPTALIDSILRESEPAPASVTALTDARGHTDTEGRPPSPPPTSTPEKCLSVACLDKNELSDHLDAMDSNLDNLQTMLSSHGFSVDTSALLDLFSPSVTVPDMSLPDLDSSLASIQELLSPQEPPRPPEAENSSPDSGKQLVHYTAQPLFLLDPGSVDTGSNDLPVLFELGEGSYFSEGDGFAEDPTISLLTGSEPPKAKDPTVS
Sequence of ETV5 (P41161 whole entry): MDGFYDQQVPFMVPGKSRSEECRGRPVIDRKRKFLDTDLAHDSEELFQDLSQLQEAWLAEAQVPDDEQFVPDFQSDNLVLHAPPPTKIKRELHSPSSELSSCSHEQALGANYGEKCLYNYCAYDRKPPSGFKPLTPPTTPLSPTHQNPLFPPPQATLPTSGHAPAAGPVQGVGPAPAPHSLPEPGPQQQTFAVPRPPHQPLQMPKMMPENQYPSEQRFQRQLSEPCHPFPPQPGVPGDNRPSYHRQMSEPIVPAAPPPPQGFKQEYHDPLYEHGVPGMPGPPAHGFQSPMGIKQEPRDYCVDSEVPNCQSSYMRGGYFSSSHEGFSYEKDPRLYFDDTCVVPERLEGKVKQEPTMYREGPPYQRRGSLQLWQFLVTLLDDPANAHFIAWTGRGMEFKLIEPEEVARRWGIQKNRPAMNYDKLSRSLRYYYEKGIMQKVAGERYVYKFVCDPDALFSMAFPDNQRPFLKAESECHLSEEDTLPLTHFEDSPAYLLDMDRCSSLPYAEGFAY
Sequence of ETV6 (P41212 whole entry): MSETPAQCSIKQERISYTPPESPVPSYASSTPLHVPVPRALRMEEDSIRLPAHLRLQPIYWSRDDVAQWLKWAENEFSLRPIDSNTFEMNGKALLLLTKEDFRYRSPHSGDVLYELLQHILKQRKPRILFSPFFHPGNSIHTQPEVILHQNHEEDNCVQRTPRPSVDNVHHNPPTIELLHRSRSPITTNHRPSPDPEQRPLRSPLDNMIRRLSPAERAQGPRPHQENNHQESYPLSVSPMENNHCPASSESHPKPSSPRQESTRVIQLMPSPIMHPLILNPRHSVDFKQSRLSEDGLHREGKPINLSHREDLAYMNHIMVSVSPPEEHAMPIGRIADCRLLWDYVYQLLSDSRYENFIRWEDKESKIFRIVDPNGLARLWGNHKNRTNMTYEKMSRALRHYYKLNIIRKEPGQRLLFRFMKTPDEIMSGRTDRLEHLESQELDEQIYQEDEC
Sequence of ELF4 (Q99607 whole entry): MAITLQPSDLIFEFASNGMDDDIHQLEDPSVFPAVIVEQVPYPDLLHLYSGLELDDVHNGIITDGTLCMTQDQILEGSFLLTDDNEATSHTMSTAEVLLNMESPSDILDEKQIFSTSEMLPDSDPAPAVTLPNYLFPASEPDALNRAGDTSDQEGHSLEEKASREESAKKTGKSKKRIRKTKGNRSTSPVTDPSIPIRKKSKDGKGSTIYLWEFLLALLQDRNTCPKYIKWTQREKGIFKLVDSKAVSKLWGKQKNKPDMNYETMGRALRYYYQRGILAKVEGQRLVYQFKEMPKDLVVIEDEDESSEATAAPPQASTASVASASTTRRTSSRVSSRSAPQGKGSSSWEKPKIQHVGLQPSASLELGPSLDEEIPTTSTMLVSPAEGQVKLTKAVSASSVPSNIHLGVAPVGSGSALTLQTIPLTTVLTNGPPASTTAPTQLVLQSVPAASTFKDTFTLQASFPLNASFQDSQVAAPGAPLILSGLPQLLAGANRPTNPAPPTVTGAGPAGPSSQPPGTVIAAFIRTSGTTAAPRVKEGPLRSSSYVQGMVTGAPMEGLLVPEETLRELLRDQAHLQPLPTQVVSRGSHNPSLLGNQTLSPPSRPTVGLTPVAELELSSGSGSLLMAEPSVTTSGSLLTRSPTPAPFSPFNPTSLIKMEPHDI
Sequence of CRX (O43186 whole entry): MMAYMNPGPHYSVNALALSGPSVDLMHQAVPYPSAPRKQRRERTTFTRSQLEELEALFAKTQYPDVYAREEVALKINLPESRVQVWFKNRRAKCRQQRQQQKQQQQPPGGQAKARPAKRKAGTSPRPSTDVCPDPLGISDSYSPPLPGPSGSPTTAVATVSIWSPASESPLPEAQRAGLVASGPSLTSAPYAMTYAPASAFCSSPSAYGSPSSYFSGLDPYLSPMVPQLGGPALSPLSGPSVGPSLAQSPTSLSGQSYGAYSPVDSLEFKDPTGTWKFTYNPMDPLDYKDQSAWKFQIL
Sequence of ETV1 (P50549 whole entry): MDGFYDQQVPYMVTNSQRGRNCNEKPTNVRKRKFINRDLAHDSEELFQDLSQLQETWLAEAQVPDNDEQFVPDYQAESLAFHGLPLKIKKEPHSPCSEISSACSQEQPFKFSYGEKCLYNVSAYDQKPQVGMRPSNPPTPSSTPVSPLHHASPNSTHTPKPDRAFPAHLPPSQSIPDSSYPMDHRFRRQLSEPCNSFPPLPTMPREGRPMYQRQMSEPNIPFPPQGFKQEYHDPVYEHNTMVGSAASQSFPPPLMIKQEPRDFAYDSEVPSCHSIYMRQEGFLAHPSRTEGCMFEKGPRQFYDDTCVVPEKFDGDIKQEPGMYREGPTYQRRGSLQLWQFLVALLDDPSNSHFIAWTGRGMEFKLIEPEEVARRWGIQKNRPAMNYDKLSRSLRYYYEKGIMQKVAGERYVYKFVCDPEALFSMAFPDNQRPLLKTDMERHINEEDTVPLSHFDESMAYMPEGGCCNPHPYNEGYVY

Turning to ATTCCT, the binding signal with FEV is 1.34 fold enrichment (6-mer frequency, TF over GST control); in the assay with ETV5, 1.39 fold enrichment (6-mer frequency, TF over GST control); with HSF1 it was 1.57 fold enrichment (6-mer frequency, TF over GST control); with SPIC, 1.27 fold enrichment (6-mer frequency, TF over GST control); with ELF4 it was 1.39 fold enrichment (6-mer frequency, TF over GST control); with ELK4 it was 1.22 fold enrichment (6-mer frequency, TF over GST control). Further, the binding signal with ETV2 is 1.45 fold enrichment (6-mer frequency, TF over GST control); in the assay with ELF3, 1.2 fold enrichment (6-mer frequency, TF over GST control); in the assay with CRX, 1.33 fold enrichment (6-mer frequency, TF over GST control); with ETV1, 1.28 fold enrichment (6-mer frequency, TF over GST control); with ERF, 1.2 fold enrichment (6-mer frequency, TF over GST control); with ETV3L, 1.32 fold enrichment (6-mer frequency, TF over GST control). The binding signal with ETS2 was 1.39 fold enrichment (6-mer frequency, TF over GST control); with SPDEF it was 1.32 fold enrichment (6-mer frequency, TF over GST control); with ETV7, 1.39 fold enrichment (6-mer frequency, TF over GST control); with ELF5, 1.68 fold enrichment (6-mer frequency, TF over GST control); in the assay with ETV3, 1.47 fold enrichment (6-mer frequency, TF over GST control); with ETV6, 1.35 fold enrichment (6-mer frequency, TF over GST control).

The values above are taken from publication PMC7862700, “An all-to-all approach to the identification of sequence-specific readers for epigenetic DNA modifications on cytosine”.
